This is a sample that favours compounds with a hit; in the whole collection about 12% have one here.
SARS PLpro yeast-1 – SARS-CoV PLP inhibition in yeast; S. cerevisiae expressing SARS-CoV PLpro, growth rescue; Potency, µM (highest dose often 32.9 µM), inactives show top-dose activity, positive = growth rescue, actives largely listed as activators; 330,000 tested, 0.19% active; calls by dose curve; note: potency is the fitted concentration of half-maximal effect; 0% is about no effect; nearly all actives have a fitted effect of over 55% in size
Sm TGR inh – inhibitors of Schistosoma mansoni thioredoxin glutathione reductase; AID 485364; 360,000 tested, 3% active; Q962Y6; purified TGR, DTNB reduction, TNB absorbance 405 nm; Potency, µM (highest dose often 114 µM), for the others: top-dose activity change, negative = inhibition, usual class: inhibitors; note: potency is the fitted concentration of half-maximal effect; % is set by controls: 0 for no effect and ±100 for the full control effect; nearly all actives have a fitted effect of over 60% in size
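TGR 20 nM + NADPH 100 uM (dispensed conc.), cpd preinc 15 min RT; start with NADPH (500 uM addition) then DTNB (15 mM addition). Kinetic TNB absorbance, 405 nm filter. Four-parameter Hill fit across titration.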
Pf growth 48h – P. falciparum growth inhibition at 48 hours (one generation) | P. falciparum luciferase growth in erythrocytes, 48 h | Potency, µM (series often up to 28.7 µM), for inactives: at the highest dose activity change, negative = inhibition, actives largely listed as inhibitors | 310,000 tested, 5.9% active | AID 504832; note: potency is the fitted concentration of half-maximal effect; % is set by controls: 0 for no effect and ±100 for the full control effect
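Erythrocytes infected with P. falciparum carrying an integrated firefly luciferase reporter (2% hematocrit, 0.1% parasitemia final) were exposed to compounds in RPMI 1640 with 0.5% Albumax at 37 C, 5% CO2. Growth inhibition was scored as reduced luminescence.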
Pf growth 96h – inhibits malaria parasite growth, 96 h; P. falciparum luciferase reporter growth, 96 h; Potency, µM (top dose mostly 28.7 µM), inactives show at the highest dose activity change, negative = inhibition, most hits filed as inhibitors; 320,000 tested, 6.9% active; AID 504834; note: potency is the fitted concentration of half-maximal effect; % is set by controls: 0 for no effect and ±100 for the full control effect
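Luminescence readout: decreased luciferase signal marks inhibited growth of reporter-expressing P. falciparum in infected red cells (2% hematocrit, 0.05% parasitemia final), exposed to compound two generations (96 h, 37 C, 5% CO2).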
SARS PLpro yeast-2 – Rescues yeast growth by inhibiting SARS-CoV PLpro; 1,000 tested, 19% active; yeast expressing SARS-CoV PLpro, growth phenotype rescue; shares compounds with SARS PLpro yeast-1; AID 652038; calls only; call rule not given here
* = called active by the depositor; i = inactive; ? = inconclusive; . = no result given; + = active, no number; [ ] = another dose, or the depositor's remark. Unless noted, calls come from the whole dose curve; as a rule, active = well fitted curve in the direction sought with a large enough effect; inconclusive = small, poorly fitted or top-dose-only effect, or another doubt; inactive = no such curve, though single readings can be large; an effect the other way counts as inactive or inconclusive.

SMILES	SARS PLpro yeast-1	Sm TGR inh	Pf growth 48h	Pf growth 96h	SARS PLpro yeast-2
COc1cc(-c2nc(S(=O)(=O)c3ccc(Br)cc3)c(N3CCOCC3)o2)cc(OC)c1OC	.	2.3%	.	.	.
CC(OC(=O)CNC(=O)c1ccccc1)C(=O)Nc1ccc(S(=O)(=O)N2CCOCC2)cc1 (stereo not drawn)	?	3.4%	5.8%	0.1%	i
C/C(=N\NC(=O)CN1CCN(S(=O)(=O)c2ccc(C)cc2)CC1)c1cccnc1	3.16µM*	5.5%	6.2%	17.6%	i
COc1cccc(/C=N/NC(=O)C(C)n2nc(C)c([N+](=O)[O-])c2C)c1O (stereo not drawn)	11.2µM*	-8.8%	?	?	i
Cc1c(O)c2cccnc2[nH]c1=O	3.55µM*	1.4%	-8.2%	42.0%	i
COc1ccccc1[C@@H]1C(c2cccc(C)c2)=NN(c2ccc(Br)cc2)[C@H]1C(=O)N1CCOC1=O	3.98µM*	.	.	.	i
CN[C@H]1[C@H](O)[C@@H](O[C@@H]2[C@H](O)[C@@H](O[C@H]3OC(CN)=CC[C@H]3N)[C@@H](N)C[C@H]2N)OC[C@@]1(C)O	.	.	-10.6%[12.8 µM]	-13.5%[12.8 µM]	.
CNc1nc(-c2ccccn2)nnc1-c1ccccc1	?	-5.6%	.	?	i
Cc1ccc2c(c1)c1c(c(=O)n(-c3ccccc3C)c(=O)n1Cc1ccccc1F)n2C	.	18.6%	.	.	.
COc1ccccc1C(=O)Nc1cccc2c1CCCC2	?	2.0%	-10.0%	?	i
Fc1ccccc1OCCCCCN1CCCC1	2.51µM*	-2.3%	?	-3.1%	i
O=C(Cn1nc(Cl)nc1Cl)c1ccc2c(c1)OCCO2	11.2µM*	20µM*	12.7%	-20.5%[5.75 µM]	?
O=C(CCN1C(=O)/C(=C\c2cccs2)SC1=S)NC1=NCCS1	-10.8%	-10.7%	13.1%	29.5%	.
Cc1[nH]n(-c2ccccc2)c(=O)c1/C=N\NC(=O)C1COc2ccccc2O1 (stereo not drawn)	10µM*	-16.2%	?	?	i
CCc1c(C)sc2c1CCN(C(=O)Nc1cc(Cl)c(OC)cc1OC)C2c1ccccc1 (stereo not drawn)	.	1.2%	.	.	.
O=S(=O)(c1ccc2oc(=S)[nH]c2c1)N1CCCCC1	0.4%	-0.4%	-5.8%	-0.2%	.
O=C1NCCCC1C(=O)N/N=C/c1ccccc1 (stereo not drawn)	?	4.7%	3.5%	4.8%	i
COc1cccc(/C=N/NC(=O)c2nc(-c3ccccc3)cc(-c3ccccc3)n2)c1O	11.2µM*	-6.2%	4.5%	2.3%	+
COc1cccc(/C=N/NC(=O)c2c(C)nc3ccc(Br)cn23)c1O	?	-9.8%	11.7µM*	0.5%	i
COc1ccccc1/C=C1\SC(=S)N(CCC(=O)NC2=NCCS2)C1=O	3.98µM*	-7.1%	7.2%	-4.9%	i
CCC(C)n1c(O)c(/C=N/NC(=O)c2ccncc2)c(=O)[nH]c1=S (stereo not drawn)	11.2µM*	-20.7%	12.7%	0.1%	i
Cc1nc([N+](=O)[O-])c(Sc2nc3ccc([N+](=O)[O-])cc3[nH]2)n1Cc1ccccc1	10µM*	14.1µM*	?	?	i
O=C(CCn1c(=O)oc2ccccc21)NC1=NCCS1	?	-2.9%	4.4%	?	i
O=C(NS(=O)(=O)N1CCOCC1)C1=C(N2CCCC2)COC1=O	3.55µM*	.	.	.	i
COc1cccc(C2c3[nH]c4ccccc4c3C[C@H]3C(=O)N(c4ccccc4C(=O)N4CCC[C@H]4C(=O)O)C(=O)N23)c1 (stereo partly drawn)	4.0%	-0.4%	?	?	.
SMILES	SARS PLpro yeast-1	Sm TGR inh	Pf growth 48h	Pf growth 96h	SARS PLpro yeast-2
CCOc1cccc(/C=C/c2ccc3cccc(O)c3n2)c1OC	-2.2%	2.1%	?	?	.
Cc1ccc(S(=O)(=O)N(C)CC(=O)Nc2ccccc2N2CCCC2)cc1	5.3%	-8.9%	?	?	.
CCCNC(=O)c1ccc(N2CCC3(CC2)CC(c2cccc(Br)c2)=NO3)c(NC(=O)c2cccc(C)c2)c1	0.9%	5.9%	?	?	.
O=C(OCc1ccccc1)c1ccc2c(c1)-c1ccccc1C2=O	15.8µM*	16.7%	9.28µM*	?	i
O=C(NNC(=O)c1cc(Cl)ccc1O)c1cccc(S(=O)(=O)N2CCOCC2)c1	?	1.9%	?	-7.9%	+
COC(=O)c1ccc(N2CCN(CCNC(=O)Nc3ccc(OC)cc3)CC2)cc1	?	6.2%	?	-13.3%	i
Cn1c(=O)c2c(n3c4ccccc4nc13)NC(=O)CC2c1ccccc1F (stereo not drawn)	.	-8.7%	.	.	.
Cc1cccc(OCC(=O)NCC2(N3CCN(C)CC3)CCCCC2)c1	.	-0.4%	.	.	.
O=C(Nc1ccc(Br)cc1)c1cccn1-c1ncc(C(F)(F)F)cc1Cl	?	-18.4%	?	?	i
COCc1cc(Sc2ccc(OC)cc2)nc(-c2ccccc2)n1	1.7%	-4.0%	?	?	.
COc1ccccc1CNC(=O)CN(C)c1nn2c(=O)cc(C)nc2s1	.	-2.1%	.	.	.
Cc1cnn(-c2cc(N/N=C/c3ccccc3)ncn2)c1	0.5%	10.6%	-2.1%	50.5%	.
COc1cccc(/C=N/NC(=O)N/N=C/c2cccc(OC)c2O)c1O	6.8%	-4.7%	?	?	.
COc1ccc(C(=O)NC(=S)NNC(=O)c2ccc(NC(C)=O)cc2)cc1Br	1.3%	-4.7%	-15.3%	-3.2%	.
CC(C)CC(=O)NC(=S)N1CCN(c2ccc([N+](=O)[O-])cc2Cl)CC1	?	-16.6%	-27.6%	?	i
COc1ccccc1NC(=O)CCn1nc(-c2ccccc2OC)c2c(C)cc(C)nc21	.	-5.4%	.	.	.
COc1cccc(/C=N/NC(=O)CSc2ccccc2C)c1O	22.4µM*	0.7%	?	0.0%	+
CCOC(=O)N1C(=O)[C@@](CC)(c2ccccc2)N1C(=O)OCC	-4.1%	?	36.3%	6.4%	.
COc1cc(NC(=S)NCc2ccc(S(N)(=O)=O)cc2)c(OC)cc1Cl	?	-23.9%	-14.3%	?	i
Cc1ccc(NC(=O)c2ccc3c(c2)NC(=O)c2ccccc2S3)c(Cl)c1	.	0.8%	.	.	.
CCn1c(SCC(=O)c2c(N)n(C3CC3)c(=O)[nH]c2=O)nnc1-c1ccoc1C	-4.2%	-10.2%	?	?	.
O=C(CN1C(=O)NC2(CCCCCC2)C1=O)NC1CCCCCCC1	5.4%	4.1%	4.6%	13.8%	.
Cc1cc(=O)[nH]c2nnc(-c3ccc(Cl)cc3)n12	-0.6%	4.4%	.	81.5%	.
CCCCNC(=O)c1cnn2c(C)c(Cc3c(F)cccc3Cl)c(C)nc12	.	-0.9%	.	.	.
CC(=O)c1cccc(NC(=O)CSc2ccc(-c3ccccn3)nn2)c1	?	3.5%	?	?	+
Cc1cccc(NC(=O)CSc2nnc(Cn3cnc4ccccc43)o2)c1	17.8µM*	0.0%	16.3%	9.4%	i
CCSc1nnc(N(CCC(=O)O)CCC(=O)O)s1	?	-1.4%	25.4%	24.7%	i
CCOc1ccc(CCNC(=O)CSc2ncn[nH]2)cc1OCC	-0.5%	5.4%	7.6%	?	.

High-throughput results: PubChem BioAssay, National Center for Advancing Translational Sciences (NCATS)
